# In the library only some 3.1% were active in any assay of this set; here they are far more common.
# PriA SSB inh = K. pneumoniae PriA-SSBct interaction inhibition; AlphaScreen SSBct-PriA binding, biotinylated peptide; inhibition, % at 33 µM; 430,000 compounds, 0.6% hits; in the data active = inhibition mostly above about 37%, no sharp cut-off; inactive = mostly below about 20%;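 also: plate controls were negative control peptide for no effect and reference peptide for full effect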
# Bead autofluor = counter-screen for toxin protease inhibitors: compound fluorescence; fluorescence intensity (concentration not given with the values); compound autofluorescence counterscreen, microsphere flow cytometry; stronger effect = higher value; 360,000 compounds, 3.1% hits; in the data active = fluorescence intensity above about 16000; inconclusive = no clear call, values can overlap the other calls
# BoNT-A LC inh2 = BoNT A light chain protease inhibition | multiplex microsphere protease substrate cleavage, flow cytometry | inhibition, % at 10 µM | 360,000 compounds, 0.17% hits; also: plate controls were buffer without enzyme for full effect and enzyme alone for no effect
# Anthrax LF prot = inhibitors of Bacillus anthracis lethal factor protease. P15917. multiplex microsphere protease cleavage assay, LF. inhibition, % at 10 µM. 360,000 compounds, 0.12% hits. AID 588501; also: plate controls were buffer without enzyme for full effect and enzyme alone for no effect
# Target sequence (P15917 whole entry, looked up): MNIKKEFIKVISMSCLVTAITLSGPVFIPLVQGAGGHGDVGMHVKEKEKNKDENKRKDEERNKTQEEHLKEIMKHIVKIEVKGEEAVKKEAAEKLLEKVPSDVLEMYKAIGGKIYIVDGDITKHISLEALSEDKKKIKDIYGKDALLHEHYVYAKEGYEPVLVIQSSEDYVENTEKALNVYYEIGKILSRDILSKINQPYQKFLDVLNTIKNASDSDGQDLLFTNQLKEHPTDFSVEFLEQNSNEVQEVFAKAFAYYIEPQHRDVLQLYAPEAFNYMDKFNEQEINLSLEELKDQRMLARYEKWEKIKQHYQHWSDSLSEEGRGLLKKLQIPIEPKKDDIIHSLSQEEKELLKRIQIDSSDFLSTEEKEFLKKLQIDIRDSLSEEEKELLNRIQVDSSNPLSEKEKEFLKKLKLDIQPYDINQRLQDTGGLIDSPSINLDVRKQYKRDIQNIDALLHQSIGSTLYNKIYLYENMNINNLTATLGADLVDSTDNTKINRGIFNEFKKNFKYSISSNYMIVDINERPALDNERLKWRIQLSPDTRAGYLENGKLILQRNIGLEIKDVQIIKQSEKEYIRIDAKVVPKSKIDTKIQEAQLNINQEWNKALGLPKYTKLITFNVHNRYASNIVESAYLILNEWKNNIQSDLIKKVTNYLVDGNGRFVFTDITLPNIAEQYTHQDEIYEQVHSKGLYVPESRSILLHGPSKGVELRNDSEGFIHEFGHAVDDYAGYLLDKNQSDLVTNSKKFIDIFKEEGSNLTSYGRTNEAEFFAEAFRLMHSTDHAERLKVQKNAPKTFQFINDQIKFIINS
# BoNT-F LC inh = inhibitors of Botulinum neurotoxin F light chain protease. inhibition, % at 10 µM. AID 588497. 360,000 compounds, 0.22% hits. Multiplex microsphere protease cleavage assay, flow cytometry; in the data active = inhibition above about 35%, passing the limit was not always enough; inconclusive = no clear call, values can overlap the other calls; also: plate controls were buffer without enzyme for full effect and enzyme alone for no effect
# * = called active by the depositor; ? = inconclusive; · = no result shown; + = active, no number; ! = not active in a repeat. Rule as the data show it, unless noted: active = inhibition above about 30%; inconclusive = no clear call, values can overlap the other calls; inactive = below that.
SMILES,PriA SSB inh,Bead autofluor,BoNT-A LC inh2,Anthrax LF prot,BoNT-F LC inh
Cc1ccc2nc(N(CCCN(C)C)C(=O)c3cc(-c4cccs4)nc4ccccc34)sc2c1,44.0*,6510,-2.6,-4.8,-9.8
COc1cncc(O[C@H]2CCN(S(=O)(=O)c3ccc4c(c3)OCCO4)C2)n1,-1.0,·,·,·,·
Cc1ccc(Cc2c(-c3cccc(Br)c3)nc3ccc(Br)cn23)cc1,·,7714,9.1,7.9,-0.5
CCC(=O)N1CCc2cc(S(=O)(=O)NCCC(=O)N3CC=C(c4ccccc4)CC3)ccc21,·,22498*,-1.5,-0.6,-3.5
COc1cccc(C2=NOC(C(=O)Nc3ccc(OC)c(OC)c3)C2)c1 (configuration not stated),-0.5,10066,0.7,-0.2,-2.3
CCCCCCC(C)OC(=O)c1ccccc1C(=O)O (configuration not stated),-15.0,3516,0.7,12.3,34.7*
CC(C)Sc1ccc(CC(=O)NCc2cc(-c3ccccc3)on2)cc1,-8.0,·,·,·,·
CC1(C)C(/C=C/C=C/C=C/C=C2\N(CCCCS(=O)(=O)O)c3ccc4ccccc4c3C2(C)C)=[N+](CCCCS(=O)(=O)[O-])c2ccc3ccccc3c21,75.1*,3498,-1.2,-23.4,-65.9
O=C1C(=C2CCCC2)Oc2ccc(O)cc21,5.0,·,·,·,·
O=C1C2ON(c3ccccc3)C(c3ccncc3)C2C(=O)N1c1ccccc1 (configuration not stated),6.8,20412*,-2.2,1.8,-3.2
Cn1c(SCc2c(Cl)cccc2Cl)nnc1-c1cccs1,-12.6,18672*,?,-2.3,5.1
O=[N+]([O-])c1ccc(N2CCN(c3ccc(Cl)nn3)CC2)c(Cl)c1,-8.7,20451*,-2.3,0.4,-3.8
O=[N+]([O-])/C=C\c1ccc(N2CCCC2)c(F)c1,-3.1,9527,60.2*,32.0*,20.6
COCCN1CCC(CNC(=O)c2ccc(C(C)(C)C)cc2)CC1,-3.0,·,·,·,·
Cc1cccc(NCCNC(CC(=O)Nc2ccc(F)cc2)C(=O)O)c1 (configuration not stated),-5.0,·,·,·,·
Cc1ccc(C(=O)NCc2ccc3c(c2)OCO3)cc1S(=O)(=O)N1CCOCC1,-5.0,4270,-0.5,-1.7,4.8
O=C(NCC(c1ccc(F)cc1)N1CCOCC1)c1cccc(Br)c1 (configuration not stated),42.1*,3757,1.1,-1.7,-3.1
CCOC(=O)N1CCC(NC(=O)C2CCCN(S(=O)(=O)c3ccc4c(c3)oc(=O)n4C)C2)CC1 (configuration not stated),-4.6,9985,1.1,0.7,5.3
Nc1nc(SCC(=O)Nc2ncn[nH]2)ncc1S(=O)(=O)c1ccc(Br)cc1,-13.0,·,·,·,·
Cc1nnc(NC(=O)C2CCCCC2)s1,2.4,22880*,?,-3.2,-3.8
NS(=O)(=O)c1ccc(CCNc2nc(CN3CCCCC3)nc3sc4c(c23)CCC4)cc1,2.6,21682*,-3.0,-1.7,-4.1
O=C(Nc1cccc(-c2nc3ncccc3o2)c1)c1cc2ccccc2o1,-10.8,4703,-1.1,-0.2,-16.4
O=C(c1ccco1)c1cn(Cc2ccccc2Cl)c2ccccc12,-10.9,24624*,?,-0.2,-1.8
O=C(c1ccc(-c2ccc(Cl)cc2)o1)N1CCN(c2ccc([N+](=O)[O-])cc2Cl)CC1,-9.0,21861*,4.8,1.6,-0.2
CN(C)C(=O)Cn1c(=O)n(C)c2ccccc21,-11.2,22347*,1.5,-1.0,1.1
SMILES,PriA SSB inh,Bead autofluor,BoNT-A LC inh2,Anthrax LF prot,BoNT-F LC inh
CCN(CC)c1ccc(/C=C/C(=O)c2ccc(Br)cc2)cc1,-107.9,30707*,61.7*,42.3*,81.2*
CCOc1ccc(NS(=O)(=O)c2ccc(OCC(=O)N3CCCC3)cc2)cc1,-4.0,5513,-0.1,3.9,-3.2
O=C1CC(C(=O)Nc2ccccc2)Nc2ccccc21 (configuration not stated),-18.0,·,·,·,·
O=C(Nc1cccc(C(F)(F)F)c1)N1CCN(C(=O)Nc2cccc(C(F)(F)F)c2)CC1,-3.5,22460*,-1.7,-0.5,-3.2
COc1ccccc1-c1nc(C#N)c(N2CCc3ccccc3C2)o1,56.1*,11156,0.1,-6.5,-12.7
Cc1ccccc1-c1nc(C#N)c(N2CCCC2)o1,60.9,·,·,·,·
Cc1ccc(OCCOC[C@@H](O)CN2CCN(CCN3C(=O)c4cccc5cccc(c45)C3=O)CC2)cc1C,36.0*,·,·,·,·
CCOc1ccc(N2C(=O)CCC2=O)cc1,-13.4,9791,-0.5,-8.8,-3.3
CC(=O)N(CCN(C(C)=O)c1ccccc1)c1ccccc1,-7.3,3766,-1.3,-1.8,10.2
CCOC(=O)N1CCN(C(=O)C2CC(c3ccccc3OC)=NO2)CC1 (configuration not stated),-11.3,20183*,8.0,-13.9,8.7
COc1ccc(Cl)cc1NC(=O)Nc1ccc(Br)cn1,1.2,17461*,?,-3.0,-6.2
Cn1c(=O)oc2cc(S(=O)(=O)NCCC(=O)NC3CCCC3)ccc21,-5.4,10749,0.6,-3.9,3.3
CN(C)N=Cc1c(O)ccc2ccccc12,39.3,·,·,·,·
Cc1c2ccncc2cc2c1[nH]c1ccccc12,-14.0,6323,0.1,-5.0,6.4
COc1cc(C(=S)N2CCCC2)ccc1O,-21.7,20063*,1.9,-0.5,1.6
Cc1noc(CCCN)n1,-11.0,·,·,·,·
O=C(Cc1ccccn1)Nc1ccccc1,-14.4,22456*,1.3,1.8,2.3
CCCCCCCCCCCCCCCCCC(=O)N/N=C/c1ccc(Sc2cccc3cccnc23)o1,+,·,·,·,·
Cc1cc(S(=O)(=O)Nc2nc(CN3CCOCC3)nc3sc4c(c23)CCC4)cc(C)c1C,7.1,·,·,·,·
Cc1cc2ccccc2n1CCNC(=O)/C=C/c1ccccc1,-12.0,·,·,·,·
CCN1CCN(C(=O)c2nn(-c3ccccc3)c(=O)c3ccccc23)CC1,-15.8,18559*,2.4,-2.5,2.0
CCOC(=O)c1nn(-c2ccc(C)cc2)c(=O)cc1OCC(=O)Nc1cccc(OC)c1,-7.2,·,·,·,·
CCCCn1c(O)c(C(CC)=NCCN2CCCCC2)c(=O)[nH]c1=O,-11.6,5028,1.9,-1.0,-1.8
Cc1cc(NC(=O)CSc2nc3ccsc3c(=O)n2Cc2ccccn2)n[nH]1,6.5,16535*,-0.1,-3.7,0.8
COc1cccc(C2SCCN2S(=O)(=O)c2cc3c4c(c2)CCN4C(=O)CC3)c1 (configuration not stated),1.0,·,·,·,·
SMILES,PriA SSB inh,Bead autofluor,BoNT-A LC inh2,Anthrax LF prot,BoNT-F LC inh
CCOC(=O)CSc1nc2ccccc2n1CC(=O)NC(C)(C)C,-2.4,21055*,-3.2,-0.8,-3.8
COc1ccc(OC)c(-c2cc(C(=O)NCCNS(=O)(=O)c3cn(C)cn3)n(C)n2)c1,-15.0,·,·,·,·
c1ccc(Nc2nc(N3CCCCC3)nc(N3CCCCC3)n2)cc1,-18.6,4303,0.2,1.7,8.9
CC(C)CSc1ncnc2c1oc1nc3c(cc12)COC(C)(C)C3,-4.5,20132*,-1.2,1.5,-2.8
O=[N+]([O-])c1cc([N+](=O)[O-])c(NN(c2ccccc2)c2ccccc2)c([N+](=O)[O-])c1,25.0,·,·,·,·
CCOCCn1c(N2CCN(c3ccc(OC)cc3)CC2)nc2c1c(=O)n(C)c(=O)n2C,-15.8,2474,-0.1,-1.8,-1.8
Cn1ncc2cc(NC(=S)NC(=O)c3ccccc3)ccc21,13.7,17054*,-2.2,-2.2,-7.0
CCOC(=O)c1c(NC(C)=O)sc2c1CCC(C=O)=C2Sc1ccccc1,14.8,7887,50.0*,41.3*,39.6*
Cc1cc(C)c(C)c(Cn2c(CCNC(=O)CCC(C)O)nc3ccccc32)c1C (configuration not stated),2.0,·,·,·,·
CCOC(=O)C(C)(C)Sc1ncnc2nc[nH]c12,-19.0,23381*,?,-0.6,2.7
Cc1ccc(-n2cnc3cc(C(=O)O)ccc32)c(C)c1,-6.0,·,·,·,·
Cc1noc(C)c1C(=O)N1CCC2(CC1)OCCO2,-21.2,20724*,-2.3,-1.1,-2.2
